The structures appear in SMILES notation. In all, about 1,000 compounds went through this assay and about 250 (25%) were called active. Not shown: some 31% with an inconclusive outcome. Not all results are given here. Potency and affinity values are given separately. Values without a mark were called inactive. The rule behind the calls is not given here.

This test is described as follows: compound activity on host-cell Toxoplasma growth – dose response (AID 1259420).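 Note: host cells were HeLa; final incubation lasted 72 hours.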 To be noted: Toxoplasma gondii growth in host cells, no IFN-gamma.

Regarding `COC(=O)/C=c1\sc2nc(=O)c(C)nn2c1=O`, the max activity (at 19.5 µM unless noted) was -11.2% [at 10 µM].

Regarding `COc1ccccc1-c1ccc(C2[C@@H]3CN(S(=O)(=O)c4ccc(C)cc4)C[C@H]2N3)cc1` (some centres not stated), the max activity (at 19.5 µM unless noted) was 22.8%.

As to `COc1ccc(S(=O)(=O)N2CCC(c3nc4ccc(-c5ccncc5)cn4n3)CC2)cc1`, the max activity (at 19.5 µM unless noted) was -32.4% [at 10 µM]. For the molecule `Cc1nc(N2CCCC2)nc2c1CCN(S(=O)(=O)c1ccccc1)CC2`, the max activity (at 19.5 µM unless noted) is -5.81% [at 10 µM].

Turning to `Cc1cccc(S(=O)(=O)N2CCc3nc(-c4cnn(C)c4)nc(NC4CC4)c3C2)c1`, the max activity (at 19.5 µM unless noted) is -22.6% [at 1.2 µM]. Consider `CC(C)(C)NC(=O)[C@@H]1CC2CCCCC2CN1C[C@@H](O)[C@H](Cc1ccccc1)NC(=O)[C@H](CC(N)=O)NC(=O)c1ccc2ccccc2n1` (some centres not stated), for which the max activity (at 19.5 µM unless noted) is -8.44%.

`CC/C(=C(\c1ccccc1)c1ccc(OCCN(C)C)cc1)c1ccccc1`: where the note is “at 19.5 µM unless noted”, the max activity is 22.1%. The same measure, in the same setting: in the case of `CCCNC(=O)c1cc(-c2ccn(CC3CC3)n2)n2ccccc12` it was -19.1% [at 10 µM]; in that of `Cc1ccc(-c2cc(O)c3c(c2)CN(C(=O)CCN2CCCO2)CCO3)s1`, 12.4% [at 10 µM]. `N#Cc1ccc(-c2ccc([C@@H]3[C@@H](CO)N4C(=O)CNC[C@H]34)cc2)cc1`: for the setting “at 19.5 µM unless noted”, the max activity was 33.8%. With `O=C1CNC[C@@H]2[C@H](c3ccc(C#Cc4cccnc4)cc3)[C@H](CO)N12`, the max activity (at 19.5 µM unless noted) is 16.3%.

Consider `O=S1(=O)c2ccccc2C2(CCN(CC3CC3)C2)N1Cc1ccc(F)cc1` (configuration not stated), for which the max activity (at 19.5 µM unless noted) was 13.7%. Still for that read-out and setting: with `CN(Cc1ccccn1)C(=O)C1=NOC2(CCN(S(=O)(=O)c3cccc(F)c3)C2)C1` (configuration not stated) the figure was -20.7% [at 10 µM]; with `CC(C)n1c(C(=O)Nc2cccc(F)c2)nc2c1CCN(Cc1ccccc1)C2`, -15.6% [at 10 µM]; with `CCC(=O)N1CC(=O)N2[C@H](CO)[C@H](c3ccc(C#CCC(C)C)cc3)[C@H]2C1`, 13.7%.

On to `O=C1CNC[C@@H]2[C@H](c3ccc(C#Cc4cccnc4)cc3)[C@@H](CO)N12`, for which the max activity (at 19.5 µM unless noted) was -12.5% [at 0.16 µM]. With `COC1CCCC(C(=O)N2CCC3(CC2)C(=O)Nc2ccc(-c4ccc(C(C)=O)cc4)cc23)C1` (configuration not stated), for the setting “at 19.5 µM unless noted”, the max activity was -15.4% [at 10 µM]. As to `CC(C)CC#Cc1ccc([C@H]2[C@@H](CO)N3C(=O)CN(C(=O)c4cccc(F)c4)C[C@H]23)cc1`, the max activity (at 19.5 µM unless noted) is 19.6%. Take `CC(C)CC#Cc1ccc([C@H]2[C@H]3CN(C(=O)Nc4cc(F)ccc4F)CC(=O)N3[C@H]2CO)cc1`: the max activity (at 19.5 µM unless noted) was 31.4%. Same read-out and setting: in the case of `CC(C)CC#Cc1ccc([C@H]2[C@@H](CO)N3C(=O)CN(C(=O)Nc4cc(F)ccc4F)C[C@H]23)cc1` it was 17.1%. As to `CC(C)CC#Cc1ccc([C@@H]2[C@H](CO)N3C(=O)CN(C(=O)c4cccc(F)c4)C[C@@H]23)cc1`, the max activity (at 19.5 µM unless noted) is 12.3% [at 1.2 µM]. With `COc1ccc(CN2CCC3(CC(n4cnnc4)CO3)C2)cc1` (configuration not stated), the max activity (at 19.5 µM unless noted) was 41.3%. As to `O=C(Cc1cccnc1)N1CC(=O)N2[C@H](CO)[C@H](c3ccc(C#CC4CCCCC4)cc3)[C@@H]2C1`, the max activity is -8.18% (at 10 µM) and 7.75% (at 19.5 µM). Consider `O=C(CC(F)(F)F)N1C[C@@H]2[C@H](c3ccccc31)[C@H](CO)N2CC1CCOCC1`, for which the max activity (at 19.5 µM unless noted) was -6.58% [at 5 µM]. As to `CN(C)C(=O)c1ccc(-c2ccc([C@H]3[C@H](CO)N4C(=O)CN(C(=O)CC5CC5)C[C@@H]34)cc2)cc1`, the max activity (at 19.5 µM unless noted) is -9.43% [at 0.3 µM]. For the molecule `O=C(C1CCCCC1)N1[C@H](CO)[C@@H]2c3ccccc3N(S(=O)(=O)c3ccccc3)C[C@@H]21`, the max activity (at 19.5 µM unless noted) was 10.6% [at 5 µM]. Regarding `CN(C)C(=O)c1cccc(-c2ccc(C3[C@H]4CNC[C@@H]3N4Cc3ccccc3C(F)(F)F)cc2)c1` (some centres not stated), for the setting “at 19.5 µM unless noted”, the max activity is -11.4%. With `COc1ccc(C#Cc2ccc3c(c2)[C@H]2[C@H](CCN2C(=O)c2cnccn2)[C@H](CO)N3)cc1`, the max activity (at 19.5 µM unless noted) is 21.9%. For `COCC(=O)N1CC(=O)N2[C@H](CO)[C@@H](c3ccc(-c4ccncc4)cc3)[C@H]2C1`, the max activity (at 19.5 µM unless noted) is 9.86% [at 2.6 µM]. `CC(C)c1ccc(C(=O)N=C(N)N)cc1S(C)(=O)=O`: the max activity (at 19.5 µM unless noted) is -6.61% [at 10 µM]. `O=C1CNC[C@H]2[C@@H](c3ccc(C#Cc4cccnc4)cc3)[C@@H](CO)N12`: the max activity (at 19.5 µM unless noted) is -4.61% [at 1.2 µM]. The same measure, in the same setting: with `NCCCCCCNS(=O)(=O)c1ccc2c(Cl)cccc2c1` the figure was -5.19% [at 10 µM]. Turning to `NC(=O)CN1CCOCCOCCN(CC(N)=O)CCOCC1`, where the note is “at 19.5 µM unless noted”, the max activity is 5.9% [at 5 µM]. Same read-out and setting: with `COCCN(CCOC)C(=O)c1cc2c(c3ccccc3n2CC2CC2)n1-c1ncccn1` the figure was 18%. As to `CN(C)S(=O)(=O)N1C[C@@H]2CN(Cc3ccoc3)CCO[C@H]2C1`, the max activity (at 19.5 µM unless noted) is -18.6%. On the same count and under the same terms, in the case of `COC[C@H]1CN(C)C[C@]12CCN(C(=O)c1cc3ccccc3s1)C2` it was 11.6%; in that of `CCN1[C@@H]2CCN(C(=O)CC3CC3)CC[C@@H]2Oc2ccccc2S1(=O)=O`, 19.2% [at 1.2 µM]. Still for that read-out and setting: with `O=S1(=O)c2ccccc2OCC2(CCN(Cc3ccccc3)CC2)CN1CC1CC1` the figure was 19.2%. With `O=C(NCc1cncc2c1CCN(Cc1cccc(F)c1)C2)C1CC1`, the max activity was 9.94% (at 5 µM) and 14% (at 19.5 µM). For the molecule `CC(=O)N1CCN(C(C)C)C(c2nnc3ccc(C(=O)N4CCCC4)cn23)C1` (configuration not stated), under “at 19.5 µM unless noted”, the max activity was -12.1% [at 10 µM].

Turning to `O=S(=O)(c1cccc(F)c1)N1CC[C@@H]2[C@H]1c1cc(Br)ccc1N[C@@H]2CO`, for the setting “at 19.5 µM unless noted”, the max activity was 7.04%.

As for `CCC(=O)N1CC[C@@H]2[C@H]1c1cc(C#Cc3ccccc3F)ccc1N[C@@H]2CO`, for the setting “at 19.5 µM unless noted”, the max activity was -12.6%. The same measure, in the same setting: with `Cc1cccc(S(=O)(=O)N2CC[C@@H]3[C@@H](CO)Nc4ccc(-c5ccccc5F)cc4[C@@H]32)c1` the figure was -19% [at 0.6 µM]; with `COc1ccccc1-c1ccc2c(c1)[C@H]1[C@H](CCN1S(=O)(=O)c1ccc(C)cc1)[C@@H](CO)N2`, 21.4%. In the case of `COc1ccccc1-c1ccc2c(c1)[C@H]1[C@H](CCN1Cc1ccccc1F)[C@@H](CO)N2`, the max activity (at 19.5 µM unless noted) is 20.2%.

For the origin of these results see PubChem BioAssay AID1259420 (Broad Institute, 2018).
